# According to PubChem BioAssay (NCATS):
# “And” between values parts separate entries of the source, which are not always exact repeats. Identical values can stand only once. Results filed as inconclusive are left out. A number with no mark means an inactive call. The source made the active and inactive calls. The call rests on the fitted dose curve; in most records, active means well fitted curve in the direction sought with a large enough effect; inconclusive means small, poorly fitted or top-dose-only effect, or another doubt; inactive means no such curve, though single readings can be large; an effect the other way counts as inactive or inconclusive.
# System: not listed separately
# Assay: Primary qHTS for inhibitors of nuclear receptor binding SET domain protein 2 (NSD2) in an isogenic RCH-ACV NSD2 p.E1099K mutant (9B) (AID 1645876); further: nearly all actives have a fitted effect of over 70% in size; on activity change, negative = viability loss: on the % scale 0 is the no-effect control and ±100 the full control effect
# Conditions: RCH-ACV NSD2 E1099K (9B) viability, CellTiter-Glo, 72 h; series mostly up to 44.9 µM; activity change, negative = viability loss: at the top concentration
SMILES,"activity change, negative = viability loss [%]",Potency
O=C1c2ccccc2S(=O)(=O)N1CCCCN1CCN(c2ncccn2)CC1,-4.96,–
CC(O)CCCCn1c(=O)c2c(ncn2C)n(C)c1=O (configuration not stated),-14.5,–
O=C(O)c1ccccc1C(=O)Nc1ccc(S(=O)(=O)Nc2nccs2)cc1,-2.36,–
CN(C(=O)c1c(O)c2ccccc2n(C)c1=O)c1ccccc1,–,inactive
CC[N+](C)(CC)CCOC(=O)C1c2ccccc2Oc2ccccc21,9.6,–
O=C(OOC(=O)c1ccccc1)c1ccccc1,6.34,–
Cc1cc(NC(=O)C2=C(O)c3ccccc3S(=O)(=O)N2C)no1,7.67,–
Nc1ncnc(Nc2ccccc2)n1,-8.05,–
C/C=C/C(=O)N(CC)c1ccccc1C,–,inactive
O=C(O)CCCCC1CCSS1 (configuration not stated),-0.451,–
CC1(C)S[C@@H]2[C@H](N=CN3CCCCCC3)C(=O)N2[C@H]1C(=O)O,9.29,–
O=C(O)c1ccc(OCCCOc2ccc(C(=O)O)cc2)cc1,2.64,–
COc1ccc(C(=O)N2CCN(CC(=O)N3CCOCC3)CC2)cc1,4.26,–
CN1CCCN=C1COC(=O)C(O)(c1ccccc1)C1CCCCC1 (configuration not stated),-4.52,–
CCOC(=O)OC(C)OC(=O)[C@@H]1N2C(=O)[C@@H](NC(=O)[C@H](N)c3ccccc3)[C@H]2SC1(C)C (some centres not stated),6.47,–

# System: not listed separately
# Assay: Primary qHTS for inhibitors of nuclear receptor binding SET domain protein 2 (NSD2) in an RCH-ACV wild type WT cells (2C) (AID 1645877); further: nearly all actives have a fitted effect of over 70% in size; further: potency means the concentration at half of the fitted maximal effect; on activity change, negative = cell killing: on the % scale 0 is the no-effect control and ±100 the full control effect
# Conditions: RCH-ACV (leukaemia line) NSD2 WT (2C) viability, CellTiter-Glo, 72 h; series mostly up to 44.9 µM; activity change, negative = cell killing: at the top concentration
SMILES,"activity change, negative = cell killing [%]",outcome,Potency
C[N+]1(C)CCCC(OC(=O)C(O)(c2ccccc2)c2ccccc2)C1 (configuration not stated),-4.59,–,–
CCCCCC(N)=O,-17.6,–,–
Cc1ncc(CO)c(CN)c1O,3.03,–,–
NC(=O)NC1NC(=O)NC1=O (configuration not stated),–,inactive,–
CCN[C@H]1CN(CCCOC)S(=O)(=O)c2sc(S(N)(=O)=O)cc21,1.9,–,–
CC[C@]12CCCN3CCc4c(n(c5ccccc45)[C@@](O)(C(=O)OC)C1)[C@@H]32,-0.976,–,–
O=S1(=O)OC(c2ccc(O)cc2)(c2ccc(O)cc2)c2ccccc21,-1.08,–,–
C[N+](C)(C)CC(O)CC(=O)[O-] (configuration not stated),-15.5,–,–
COc1ccc2cc(CCC(C)=O)ccc2c1,-20.5,–,–
CCOC(N)=O,-3.39,–,–
COc1cc(O)cc(O)c1,-11.7,–,–
CC(=O)[C@@]1(O)CC[C@H]2[C@@H]3C[C@H](C)C4=CC(=O)C=C[C@]4(C)[C@@]3(F)[C@@H](O)C[C@@]21C,–,–,3 nM (active)
Cc1ccsc1C(=CCCN1CCC[C@@H](C(=O)O)C1)c1sccc1C,–,–,inactive
O=C(O)CCCc1ccccc1,–,–,inactive
CC1CCc2cc(F)cc3c(=O)c(C(=O)O)cn1c23 (configuration not stated),-2.77,–,–
O=C(O)c1ccccc1OP(=O)(O)O,7.37,–,–
CC1(C)[C@@H](OC(=O)CCC(=O)O)CC[C@]2(C)[C@H]3C(=O)C=C4[C@@H]5C[C@@](C)(C(=O)O)CC[C@]5(C)CC[C@@]4(C)[C@]3(C)CC[C@@H]12,-6.9,–,–
COC(=O)N/N=C/c1c[n+]([O-])c2ccccc2[n+]1[O-],–,–,7500 nM (active)

SMILES,"activity change, negative = cell killing [%]",outcome,Potency
Cc1cc(O)cc(C)c1Cl,7.95,–,–
CC(=O)Oc1cccc(C)c1,–,inactive,–
O=c1[nH]c(=O)n([C@H]2C[C@H](O)[C@@H](CO)O2)cc1I,–,–,2.99 µM (active) and 662 nM (active)
O=C1c2ccccc2S(=O)(=O)N1CCCCN1CCN(c2ncccn2)CC1,-11.5,–,–
CC(O)CCCCn1c(=O)c2c(ncn2C)n(C)c1=O (configuration not stated),-1.46,–,–
O=C(O)c1ccccc1C(=O)Nc1ccc(S(=O)(=O)Nc2nccs2)cc1,-5.86,–,–
CN(C(=O)c1c(O)c2ccccc2n(C)c1=O)c1ccccc1,–,–,inactive
CC[N+](C)(CC)CCOC(=O)C1c2ccccc2Oc2ccccc21,–,inactive,–
O=C(OOC(=O)c1ccccc1)c1ccccc1,–,inactive,–
Cc1cc(NC(=O)C2=C(O)c3ccccc3S(=O)(=O)N2C)no1,4.23,–,–
Nc1ncnc(Nc2ccccc2)n1,4.21,–,–
C/C=C/C(=O)N(CC)c1ccccc1C,–,–,inactive
O=C(O)CCCCC1CCSS1 (configuration not stated),–,inactive,–
CC1(C)S[C@@H]2[C@H](N=CN3CCCCCC3)C(=O)N2[C@H]1C(=O)O,9.1,–,–
O=C(O)c1ccc(OCCCOc2ccc(C(=O)O)cc2)cc1,9.55,–,–
COc1ccc(C(=O)N2CCN(CC(=O)N3CCOCC3)CC2)cc1,1.58,–,–
CN1CCCN=C1COC(=O)C(O)(c1ccccc1)C1CCCCC1 (configuration not stated),-4.16,–,–
CCOC(=O)OC(C)OC(=O)[C@@H]1N2C(=O)[C@@H](NC(=O)[C@H](N)c3ccccc3)[C@H]2SC1(C)C (some centres not stated),-15.1,–,–

# Biological target: Rap guanine nucleotide exchange factor 3 (Homo sapiens) (UniProt O95398)
# Sequence (O95398 whole entry, looked up): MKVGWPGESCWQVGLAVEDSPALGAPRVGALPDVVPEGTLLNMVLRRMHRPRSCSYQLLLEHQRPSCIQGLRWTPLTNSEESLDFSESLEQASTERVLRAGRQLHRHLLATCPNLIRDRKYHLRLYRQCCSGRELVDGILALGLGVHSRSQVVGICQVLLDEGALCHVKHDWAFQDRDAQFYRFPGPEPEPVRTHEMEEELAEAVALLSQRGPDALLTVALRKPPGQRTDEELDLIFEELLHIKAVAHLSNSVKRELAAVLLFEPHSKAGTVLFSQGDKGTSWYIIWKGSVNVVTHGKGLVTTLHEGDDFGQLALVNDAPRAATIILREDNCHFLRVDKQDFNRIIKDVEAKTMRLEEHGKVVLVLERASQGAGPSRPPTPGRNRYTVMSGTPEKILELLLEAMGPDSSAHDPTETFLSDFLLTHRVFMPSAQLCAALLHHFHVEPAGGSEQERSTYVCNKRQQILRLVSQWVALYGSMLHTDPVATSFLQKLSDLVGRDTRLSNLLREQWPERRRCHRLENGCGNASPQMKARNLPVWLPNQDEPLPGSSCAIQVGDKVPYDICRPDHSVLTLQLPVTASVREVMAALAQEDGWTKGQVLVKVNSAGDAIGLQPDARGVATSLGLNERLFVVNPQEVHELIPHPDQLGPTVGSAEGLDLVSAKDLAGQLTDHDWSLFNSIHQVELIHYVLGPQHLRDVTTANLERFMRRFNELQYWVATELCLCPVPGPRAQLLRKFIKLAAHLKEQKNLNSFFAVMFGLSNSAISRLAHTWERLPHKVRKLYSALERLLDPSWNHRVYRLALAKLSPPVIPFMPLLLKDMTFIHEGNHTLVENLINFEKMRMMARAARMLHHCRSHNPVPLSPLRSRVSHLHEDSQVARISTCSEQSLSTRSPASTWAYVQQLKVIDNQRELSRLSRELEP
# Assay: Confirmatory qHTS for antagonist of cAMP-regulated guanine nucleotide exchange factor 3 (EPAC1) (AID 1645880);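 further: plate controls were DMSO only for no effect and full effect of the ATA control for full effect; nearly all actives have a fitted effect of over 55% in size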
# Conditions: EPAC1 Rap1B-BODIPY-GDP exchange, fluorescence; series mostly up to 115 µM; activity, negative = inhibition: at the top concentration
# Outline: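 Released BODIPY-GDP fluoresces less than Rap1-bound BODIPY-GDP; the signal is followed at 480/540 nm at 5-min intervals over 30 min, after 5 min at room temperature. Reactions contain 100 nM EPAC1, 250 nM RAP1B-BODIPY-GDP and 50 uM GDP; results are normalized to ATA and DMSO.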
SMILES,"activity, negative = inhibition",outcome
NC(=O)NC1NC(=O)NC1=O (configuration not stated),-2.59% [at 203 µM],–
COc1ccc2cc(CCC(C)=O)ccc2c1,–,inactive
CC1(C)[C@@H](OC(=O)CCC(=O)O)CC[C@]2(C)[C@H]3C(=O)C=C4[C@@H]5C[C@@](C)(C(=O)O)CC[C@]5(C)CC[C@@]4(C)[C@]3(C)CC[C@@H]12,–,inactive

# Biological target: Rap guanine nucleotide exchange factor 3 (Homo sapiens) (UniProt O95398)
# Assay: Confirmatory qHTS for agonist of cAMP-regulated guanine nucleotide exchange factor 3 (EPAC1) (AID 1645881);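 further: EPAC1 catalysed release of BODIPY-GDP from Rap1B seen as fluorescence loss; 100% = effect of cAMP agonist control; nearly all actives have a fitted effect of over 75% in size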
# Conditions: EPAC1 Rap1B BODIPY-GDP exchange fluorescence, 100% = cAMP control response; series mostly up to 154 µM; activation: at the top concentration
SMILES,activation,outcome
NC(=O)NC1NC(=O)NC1=O (configuration not stated),-6.94% [at 271 µM],–
COc1ccc2cc(CCC(C)=O)ccc2c1,–,inactive
CC1(C)[C@@H](OC(=O)CCC(=O)O)CC[C@]2(C)[C@H]3C(=O)C=C4[C@@H]5C[C@@](C)(C(=O)O)CC[C@]5(C)CC[C@@]4(C)[C@]3(C)CC[C@@H]12,–,inactive
